Experimental data: a collection of fitness landscapes (doi:10.1016/j.celrep.2020.107928)
In all, about 81,000 sequences were measured (“one-hybrid fitness for binding parS DNA”: median about -0.17, highest 2% from about 0.51 on). For the sample, the highest values were picked, then their nearest neighbours and some sequences at random.

B1: Caulobacter ParB omega fusion; a variant is named by its letters at X, in order, B8GW30 (parent)
chain: MESVVVGEPGMSEGRRGLGRGLSALLGEVDAAPAQAPGEQLGGSREAPIEILQRNPDQPRRTFREEDLEDLSNSIREKGVLQPILVRPSPDTAGEYQIVAGERAWRAAQRAGLKTVPIMVRELDDLAVLEIGIIENVQRADLNVLEEALSYKVLMEKFERTQENIAQTIGKSXSHVANXMRLLXLPDEVQSYLVSGELTAXHARAIAAAADPVALAKQIIEGGLSVRETEALARKAPNLSAGKSKGGRPPRVKDTDTQALESDLSSVLGLDVSIDHRGSTGTLTITYATLEQLDDLCNRLTRGI

Variants of: B1
Assay: one-hybrid fitness for binding parS DNA (scaled: cognate 1, non-cognate 0); higher = stronger binding
Details: with parS DNA site
In short: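 The reporter was HIS3, with the binding site 19 bp from the promoter, in E. coli USO used for bacterial one-hybrid selection of Caulobacter ParB libraries with four specificity codons randomised. Growth was on M9 lacking histidine, with 0.1 mM IPTG and 5 mM 3-AT, for 48 hours at 37°C. Illumina sequencing covered plasmids before and after selection; three replicate libraries were pooled and variants with under 10 reads dropped. A fitness score is the log change in variant-to-wild-type read ratio, rescaled to the cognate and non-cognate references.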

one-hybrid fitness for binding parS DNA, 0.264:
RKAM

one-hybrid fitness for binding parS DNA, 0.298:
RTCM

one-hybrid fitness for binding parS DNA, 0.575:
RQSA

one-hybrid fitness for binding parS DNA, 0.314:
RCYW

one-hybrid fitness for binding parS DNA, 0.868:
RNMS

one-hybrid fitness for binding parS DNA, 0.619:
RNVG

one-hybrid fitness for binding parS DNA, 0.302:
RKCN

one-hybrid fitness for binding parS DNA, 0.306:
RACH

one-hybrid fitness for binding parS DNA, 0.399:
RLKM

one-hybrid fitness for binding parS DNA, 0.532:
RQFA

one-hybrid fitness for binding parS DNA, 0.254:
RWWA

one-hybrid fitness for binding parS DNA, 0.632:
RQRA

one-hybrid fitness for binding parS DNA, 1.01:
RCCS
RMCS
RCFG

one-hybrid fitness for binding parS DNA, 0.363:
RKFY

one-hybrid fitness for binding parS DNA, 0.447:
RICN

one-hybrid fitness for binding parS DNA, 0.299:
RNMN

one-hybrid fitness for binding parS DNA, 0.563:
RQGA

one-hybrid fitness for binding parS DNA, 0.855:
RKCS

one-hybrid fitness for binding parS DNA, 0.995:
RSCS

one-hybrid fitness for binding parS DNA, 0.598:
RAWA

one-hybrid fitness for binding parS DNA, 0.554:
RQEA

one-hybrid fitness for binding parS DNA, 0.252:
RTCF

one-hybrid fitness for binding parS DNA, 0.42:
RQIA

one-hybrid fitness for binding parS DNA, 0.941:
RNKG

one-hybrid fitness for binding parS DNA, 1:
RCHC
RFCS
RACS

one-hybrid fitness for binding parS DNA, 0.791:
RHDT

one-hybrid fitness for binding parS DNA, 0.888:
RMCT

one-hybrid fitness for binding parS DNA, 0.362:
RMCM

one-hybrid fitness for binding parS DNA, 0.917:
RTCT

one-hybrid fitness for binding parS DNA, 0.67:
RRCS

one-hybrid fitness for binding parS DNA, 0.548:
RYEA
RQQA

one-hybrid fitness for binding parS DNA, 0.317:
RKKH

one-hybrid fitness for binding parS DNA, 0.36:
RKVN

one-hybrid fitness for binding parS DNA, 0.967:
RKVS

one-hybrid fitness for binding parS DNA, 0.571:
RQAA

one-hybrid fitness for binding parS DNA, 0.86:
RTNT

one-hybrid fitness for binding parS DNA, 0.22:
RLCH

one-hybrid fitness for binding parS DNA, 0.476:
RAEA
RSEA

one-hybrid fitness for binding parS DNA, 0.648:
RLWA

one-hybrid fitness for binding parS DNA, ≤ 0.2:
RIPD
RIPH
RIIP
RIID
QKRS
YTMT
HPWL
RNKQ
RNVQ
RNVK
RNKK
MYPT
REFV
RNML
RNMP
RNMD
RNMH
RNMK
RNMF
GRCA
PERA
TDEN
YRHT
VWAT
VNSR
FTWC
RYFD
RYAD
NHVC
AYMK
PDKP
YYNR
TQLI
KLHC
YNTM
RHNI
RKVH
QPGI
QTTR
DASR
WTNT
MFKT
CHQS
PYYS
RHDK
RHNQ
RHNE
RHDR
TAQY
WPVT
QWVG
YAIL
KTMW
TMYG
RLVR
RLKQ
TPAN
FQLR
LNTV
MPHS
CAAN
RDHC
RPHC
RMHK
REHC
RRHQ
RMHL
RRHF
MHLM
TNRP
MWSS
SVES
RRCD
RHCH
RRCP
RKCP
RHCP
PGNH
VCRG
IYRT
LYPG
CREE
CEDV
YGYI
FTNL
MSES
RPCS
RTCP
RFCP
PMLA
LCAF
IIKG
WMTR
RCFL
LMPT
VVHG
EKSI
RACP
RMCD
RMCP
CVLT
RWPM
GPYM
RKAQ
RKFF
AFRC
LDSE
NVKW
VMRY
RECT
RMCL
RPCT
RDCT
YHLN
EVTM
RFLI
QHYD
IDQR
NLHV
MGRC
RPEA
TIMD
PRLC
MSLL
FHAL
SRDG
AALF
LFAM
RDEA
FASM
SHST
GLPS
DMPT
YLIW
FRKA
LMTN
GIRR
LALL
REFG
RSFK
RPFG
RDFG
AKRC
QSGM
MCTL
TMTY
MHDG
WDTK
RQPA
KQQA
PQHA
NQHA
NQKA
PQTA
WANF
HAGM
IYPG
LMKM
TYFC
GSSM
KQRA
EQAA
DQAA
DQSA
DQRA
KQSA
FPAS
PFLV
ENLG
YSQA
QHET
ASIT
GAHR
MLHS
VETL
LASY
RCTV
TKMR
PQMA
NQMA
CQLA
PQLA
TQYS
HPLV
ANIE
VLKR
HEGL
LRKS
CVSN
CQGA
TVTV
NTDT
RTDR
RTNE
RTNR
MPRE
IDTG
PPTT
RHPH
PTAI
NAWA
DLWA
RPWA
PWGP
CSAK
HTAP

one-hybrid fitness for binding parS DNA, 1.03:
RLCS

one-hybrid fitness for binding parS DNA, 0.256:
RYFF

one-hybrid fitness for binding parS DNA, 0.634:
RMWA

one-hybrid fitness for binding parS DNA, 0.544:
RQWA

one-hybrid fitness for binding parS DNA, 0.375:
RFCN

one-hybrid fitness for binding parS DNA, 0.99:
RTCS

one-hybrid fitness for binding parS DNA, 0.878:
RKAC
RKFC

one-hybrid fitness for binding parS DNA, 0.745:
RNMC

one-hybrid fitness for binding parS DNA, 1.02:
RICS

one-hybrid fitness for binding parS DNA, 0.792:
RYFT

one-hybrid fitness for binding parS DNA, 0.387:
RYAN

one-hybrid fitness for binding parS DNA, 0.486:
RQVA

one-hybrid fitness for binding parS DNA, 0.257:
RSHF

one-hybrid fitness for binding parS DNA, 0.819:
RNMG

one-hybrid fitness for binding parS DNA, 0.515:
RCEA
RKEA

one-hybrid fitness for binding parS DNA, 0.938:
RHCS

one-hybrid fitness for binding parS DNA, 0.24:
RICH

one-hybrid fitness for binding parS DNA, 0.962:
RLVC

one-hybrid fitness for binding parS DNA, 0.968:
RSHC

one-hybrid fitness for binding parS DNA, 0.295:
RLVM

one-hybrid fitness for binding parS DNA, 0.407:
RSCN

one-hybrid fitness for binding parS DNA, 0.58:
RTEA

one-hybrid fitness for binding parS DNA, 0.583:
RQYA

one-hybrid fitness for binding parS DNA, 0.356:
RKKN

one-hybrid fitness for binding parS DNA, 0.835:
RLKC

one-hybrid fitness for binding parS DNA, 0.325:
RNMY

one-hybrid fitness for binding parS DNA, 0.812:
RIPS

one-hybrid fitness for binding parS DNA, 0.802:
RREA
RTDT

one-hybrid fitness for binding parS DNA, 0.512:
RHEA

one-hybrid fitness for binding parS DNA, 0.454:
RFEA

one-hybrid fitness for binding parS DNA, 0.857:
RHNT

one-hybrid fitness for binding parS DNA, 0.558:
RQCA

one-hybrid fitness for binding parS DNA, 0.68:
RCWA

one-hybrid fitness for binding parS DNA, 0.347:
RSCM

one-hybrid fitness for binding parS DNA, 0.567:
RLEA

one-hybrid fitness for binding parS DNA, 0.701:
RQKA

one-hybrid fitness for binding parS DNA, 0.899:
RYAT

one-hybrid fitness for binding parS DNA, 0.809:
RSCT

one-hybrid fitness for binding parS DNA, 0.94:
RSFG

one-hybrid fitness for binding parS DNA, 0.913:
RCCT

one-hybrid fitness for binding parS DNA, 0.616:
RRHC

one-hybrid fitness for binding parS DNA, 0.596:
RQMA

one-hybrid fitness for binding parS DNA, 0.979:
RMHC

one-hybrid fitness for binding parS DNA, 0.568:
RQLA

one-hybrid fitness for binding parS DNA, 0.289:
RTCH

one-hybrid fitness for binding parS DNA, 0.994:
RIIS

one-hybrid fitness for binding parS DNA, 0.457:
RLCN

one-hybrid fitness for binding parS DNA, 0.57:
RQHA

one-hybrid fitness for binding parS DNA, 0.678:
RNMT

one-hybrid fitness for binding parS DNA, 0.223:
RCCP
RSCH

one-hybrid fitness for binding parS DNA, 0.69:
RKKS
